# Screens: PubChem, several laboratories
# SENP7 block: SENP7 protease inhibition. Q9BQF6. recombinant SENP7, Z-RLRGG-aminoluciferin luminescence, 40 min. inhibition, % at 5 µM. hit rate 1.5% among 330,000. AID 434973;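 active = inhibition above about 50% at the single test dose, limit read from the data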;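 also: plate controls were DMSO with enzyme for no effect and no enzyme buffer wells for full effect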
# Target sequence (Q9BQF6 706-1050 limits assumed): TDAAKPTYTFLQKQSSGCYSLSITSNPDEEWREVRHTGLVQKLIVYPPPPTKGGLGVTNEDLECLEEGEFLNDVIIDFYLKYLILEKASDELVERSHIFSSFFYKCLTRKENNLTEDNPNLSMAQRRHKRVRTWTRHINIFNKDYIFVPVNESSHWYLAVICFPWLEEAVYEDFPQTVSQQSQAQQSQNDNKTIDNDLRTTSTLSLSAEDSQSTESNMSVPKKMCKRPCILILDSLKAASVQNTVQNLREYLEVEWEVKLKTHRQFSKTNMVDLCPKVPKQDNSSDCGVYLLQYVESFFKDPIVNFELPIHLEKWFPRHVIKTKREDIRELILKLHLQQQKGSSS
# SENP8 block-1: inhibitors of human SENP8 protease; Q96LD8; recombinant SENP8, Nedd8 substrate fluorescence; inhibition, % at 20 µM; hit rate 0.64% among 360,000; in the data active = inhibition mostly above about 40%, no sharp cut-off; inactive = mostly below about 27%
# Target sequence (Q96LD8 whole entry, looked up): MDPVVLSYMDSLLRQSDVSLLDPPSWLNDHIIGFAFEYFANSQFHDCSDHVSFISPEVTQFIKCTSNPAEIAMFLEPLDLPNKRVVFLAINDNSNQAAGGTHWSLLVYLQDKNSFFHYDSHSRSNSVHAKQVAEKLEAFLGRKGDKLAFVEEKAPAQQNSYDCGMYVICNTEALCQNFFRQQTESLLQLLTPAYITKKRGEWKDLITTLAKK
# HSP90 inh: inhibitors of HSP90 luciferase refolding in rabbit reticulocyte lysate. luciferase refolding luminescence, 3 h. inhibition, % at 5.6 µM. hit rate 0.91% among 290,000;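 active = inhibition above the screen-wide mean plus 3 SD, computed separately per campaign, cut at about 16% in these data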;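 also: 0% = DMSO wells and 100% = 60 µM geldanamycin wells; inhibitors lower the luminescence because luciferase stays unfolded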
# SENP6 block: inhibitors of human SENP6 protease; Q9GZR1; Recombinant SENP6 catalytic domain, aminoluciferin luminescence; inhibition, % at 10 µM; hit rate 1.8% among 330,000;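 active = inhibition above about 50% at the single tested dose, limit read from the data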;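 also: plate controls were DMSO wells with enzyme for no effect and DMSO wells lacking enzyme for full effect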
# SENP8 block-2: inhibitors of human SENP8 protease; AID 2540; inhibition, % at 10 µM; hit rate 1.2% among 330,000; Q96LD8; purified SENP8, Z-RLRGG-aminoluciferin cleavage, luminescence; in the data active = inhibition above about 50%
# SENP8 conf: confirmation of human SENP8 protease inhibitors. shares compounds with SENP8 block-1. purified SENP8, Nedd8-AMC/pro-Nedd8 cleavage fluorescence, 30 min. inhibition, % at 25 µM. hit rate 15% among 1,400. AID 624319; in the data active = inhibition mostly above about 39%, no sharp cut-off; inactive = mostly below about 34%
# * marks the source's active call; other numbers are inactive results; · = no result given; ! = repeats disagree. Sampled rows, rich in hits. Any-hit rate of the full collection: about 2.7%.
SMILES,SENP7 block,SENP8 block-1,HSP90 inh,SENP6 block,SENP8 block-2,SENP8 conf
Cc1[nH][nH]c(=O)c1C(c1ccc(N(C)C)c(Br)c1)c1c(C)[nH][nH]c1=O,-8,25,1,5,-5,·
CC(Oc1ccc(Br)cc1)C(=O)Nc1ccc(S(=O)(=O)Nc2nccs2)cc1 (configuration not stated),-2,-6,-2,15,11,·
COc1ccc(NC2CS(=O)(=O)CC2NCc2ccccc2)cc1 (configuration not stated),3,40*,1,7,-3,15
COc1cc2c(cc1OC)C(=O)C(CC1CCN(Cc3ccccc3)CC1)C2 (configuration not stated),10,-20,1,-3,6,·
O=C(CNc1ccc2c(c1)OCO2)N/N=C\c1cn(Cc2ccccc2)c2ccccc12,12,44*,6,-5,0,3
Cc1ccc(C(=O)COc2ccccc2-c2ccccc2)cc1,6,45*,0,7,5,13
Cc1cccc(NC(=O)CCS(=O)(=O)c2cccc3nsnc23)c1C,6,41*,-2,-10,6,15
O=C(C1CCC(CNc2c(N3CCOCC3)c(=O)c2=O)CC1)N1CCN(c2ccccc2)CC1 (configuration not stated),-8,9,-4,5,0,·
CCCCN1C2=C(C(=O)CC(C)(C)C2)C(c2ccccc2)C2=C1c1ccccc1C2=O (configuration not stated),18,54*,3,-4,0,13
CC1=NN(c2cccc(Cl)c2)C(=O)C1,20,64*,16,-5,7,55*
CCOc1ccc(-n2c(=O)c3c(C)c(C)sc3n(CC(=O)NCc3ccco3)c2=O)cc1,0,14,1,-15,5,·
CCCNc1c(NS(=O)(=O)c2ccc(Br)cc2)c(=O)oc2ccccc12,-2,11,11,0,-3,·
O=C(O)c1cccc(N2C(=O)c3ccc4c5c(ccc(c35)C2=O)C(=O)N(c2cccc(C(=O)O)c2)C4=O)c1,7,50*,2,-1,1,50*
COc1ccc2c3c1OC1CC(O)C=CC31CCN(C)C2 (configuration not stated),-4,42*!,-5,-6,-8,8
CCOC(=O)[C@]12CCCC=C1N(CCC1=CCCCC1)C(=O)[C@H](CC(=O)NCCCN1CCCC1=O)C2,·,42*,·,·,·,9
Cc1ccccc1S(=O)(=O)Nc1ncc(C(F)(F)F)cc1Cl,-2,1,-4,-8,5,·
CC1=NN(c2ccc(Cl)c(C(=O)O)c2)C(=O)C1,17,70*,5,11,3,17
O=[N+]([O-])c1ccc(O)c(/C=N/Nc2ccccn2)c1,·,31,8,·,·,·
Cc1nc(CS(=O)(=O)c2ccccn2)sc1C(=O)NNC(=O)c1c(F)cccc1Cl,7,42*,-4,1,0,14
O=C1NC(=O)/C(=C\c2ccccc2OCc2ccccc2)S1,-7,-13,-2,3,-1,·
CCn1c2ccccc2c2cc(NC(=O)C(C)Oc3ccc(OC)cc3)ccc21 (configuration not stated),6,-52,6,-8,-8,·
CC(C)(C)C(=O)N1CCN(c2ccc(NC(=O)c3ccc([N+](=O)[O-])o3)cc2)CC1,12,48*,5,12,6,27
COc1ccc(C)cc1S(=O)(=O)NCC(c1ccc2c(c1)OCO2)N1CCN(C)CC1 (configuration not stated),5,5,·,-12,-9,·
O=C(CSc1ncnc2c1oc1ccccc12)Nc1cccc(F)c1,-4,13,-3,-26,-7,·
COC(=O)c1ccc(COc2ccc(Cl)cc2)o1,-1,14,-3,19,32,·
SMILES,SENP7 block,SENP8 block-1,HSP90 inh,SENP6 block,SENP8 block-2,SENP8 conf
C#CCOCCOCCOCCNc1nc(N2CCN(C(=O)C([C@@H](C)CC)n3cc(C(N)CC(C)C)nn3)CC2)nc(N2CCN(C(=O)[C@H](CCC(=O)O)n3cc(C(N)CC(C)C)nn3)CC2)n1 (some centres not stated),-10,19,0,2,7,·
COc1ccc(/C=N\Nc2ccc([N+](=O)[O-])cc2[N+](=O)[O-])c(C(=O)O)c1OC,9,48*,-2,-2,5,22
Cc1nn(-c2ccccc2)c(N2CCCC2)c1/C=N/Nc1ccc(S(=O)(=O)Nc2ccccc2)cc1[N+](=O)[O-],3,64*,-6,4,2,13
O=S(=O)(c1ccccc1C(F)(F)F)N1C=CC(C(F)(F)F)=NCC1,·,41*,2,·,·,8
Cc1ccc(CC(=O)NCc2cccnc2)cc1,4,·,0,0,0,·
COc1ccc(CNC(=O)[C@@H](NC(=O)C2CCN(C(=O)[C@@H](N)CC(C)C)CC2)C(C)C)cc1,13,52*,8,-10,-6,9
CNc1nc2c(-c3ccc(Cl)cc3)nnn2c2ccccc12,-8,-287,-1,-14,-3,·
Cc1ccnc(N/N=C/c2ccccc2)n1,34,5,-2,33,-4,·
CCCNC(=O)CSCc1nc(-c2ccc(SC)cc2)oc1C,-6,-87,3,-18,-7,·
COc1ccc(NC(=O)C2CC(=O)OC23CCOC(C)(C)C3)cc1 (configuration not stated),0,42*,7,-11,6,10
Cc1ccc(C(=O)NN2C(=O)C3C4c5ccccc5C(c5ccccc54)C3C2=O)cc1 (configuration not stated),3,45*,1,7,-4,17
Cc1ccc(NCc2ccco2)cc1C,7,-1,-4,13,-5,·
COc1ccc(C(=O)Nc2ccccc2C(=O)O)cc1NC(=O)C(c1ccccc1)c1ccccc1,-1,2,-2,8,6,·
Cc1ccc(NC(=S)N/N=C/c2ccc(OCCC(C)C)cc2)c(C)c1,-8,41*,4,-13,-10,18
CCCCOc1ccc(CSC2=NCCN2)cc1[N+](=O)[O-],3,27,1,-3,-8,·
CCc1nc2c(OCC=C(C)C)cccn2c1N(C)C(=O)c1ccccc1F,·,41*,·,·,·,15
COCC(C)NC(=O)c1cc2cccc([N+](=O)[O-])c2[nH]1 (configuration not stated),-8,12,-2,-6,-17,·
O=C(NC(=S)N1CCN(C/C=C/c2ccccc2)CC1)c1c(F)cccc1F,8,43*,-4,11,-1,8
COc1c(/C=N/Nc2ccc([N+](=O)[O-])cc2[N+](=O)[O-])c(C)nn1-c1ccccc1,7,62*,0,1,1,24
O=C(O)c1ccc(SCc2cnc(Cl)s2)cc1,7,11,1,-21,-15,·
CNc1cc([N+](=O)[O-])ccc1N/C=C/C(=O)c1cccs1,-11,42*,1,9,-10,19
COc1ccccc1/C=C1\CCC(C2CCCC2)C1=O (configuration not stated),-9,14,-1,7,-1,·
CN(N=Cc1ccccc1)C(=S)Nc1ccccc1,·,43*,·,·,·,19
Cc1cccc(N=C2NC(=O)/C(=C\c3cccs3)S2)c1,1,1,4,49,6,·
CCOc1cc(C(=S)N2CCOCC2)cc(Br)c1OS(=O)(=O)c1ccccc1,-6,42*,5,-8,6,66*
N#Cc1c(NC(=O)c2cccnc2)sc2c1CCC2,7,6,4,10,-5,·
Cc1occc1C(=O)NNC(=O)C1CC1,6,17,0,-7,8,·
